# Calls of active or inactive are those of the source. Rule for the calls: active = hit-call score of the fitted dose curve at least 0.9, where 1 is the maximum; inactive = score below 0.9.
# Assays:
# [1] = ATG_M_32_CIS: Attagene CIS-FACTORIAL HepG2 Assay for M32 Transcription Factor (Internal Marker) (AID 2282949); details: HepG2 Attagene cis-factorial M32 reporter, mRNA; actives raise or lower the signal;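 note: background control marker of the multiplexed CIS panel rather than a real target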
# Outline: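 Transient MRTU transfection of HepG2; 24 h compound treatment; TriZol RNA, oligo(dT) RT, reporter PCR, 6-FAM primer extension, HpaI cut, CE. Gain/loss of signal vs DMSO.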
# [2] = ATG_M_06_CIS: Attagene CIS-FACTORIAL HepG2 Assay for M06 Transcription Factor (Internal Marker) (AID 2282950); details: HepG2 Attagene CIS-FACTORIAL M06 internal marker reporter; actives raise or lower the signal
# Outline: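 Measured 24 h post-dosing in transiently transfected HepG2 cells, this internal-marker endpoint reports reporter mRNA via RT-PCR with fluorescent primer extension and capillary electrophoresis. DMSO served as negative control and baseline for bidirectional fitting.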
# [3] = molecular target: Hypoxia-inducible factor 1-alpha (Homo sapiens) (UniProt Q16665); assay: ATG_HIF1a_CIS: Attagene CIS-FACTORIAL HepG2 Assay for human Hypoxia Inducible Factor 1 (HIF1A) (AID 2282951); details: HepG2 Attagene cis-factorial HIF1a reporter transcription; actives raise or lower the signal
# Outline: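 Measures endogenous transcription-factor activity through cis-regulated reporter mRNA in HepG2. Cells dosed 24 h; transcripts quantified by RT-PCR with 6-FAM-labelled products separated by capillary electrophoresis; DMSO serves as negative control.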
# [4] = molecular target: Hepatocyte nuclear factor 6 (Homo sapiens) (UniProt Q9UBC0); assay: ATG_HNF6_CIS: Attagene CIS-FACTORIAL HepG2 Assay for human Hepatocyte Nuclear Factor 6 (HNF6) (AID 2282952); details: HepG2 Attagene cis-factorial HNF6 reporter transcription; actives raise or lower the signal
# Outline: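 First, HepG2 cells were transfected with the multiplexed cis reporter library and dosed with chemical for 24 h. Next, RNA was reverse-transcribed, PCR-amplified and fluorescently labelled. Finally, HpaI-digested fragments were read by capillary electrophoresis.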
# [5] = molecular target: Heat shock factor protein 1 (Homo sapiens) (UniProt Q00613); assay: ATG_HSE_CIS: Attagene CIS-FACTORIAL HepG2 Assay for human Heat Shock Transcription Factor 1 (HSE) (AID 2282953); details: HepG2 HSE cis-reporter, Attagene RNA transcription; actives raise or lower the signal
# Outline: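 Reporter mRNA induction in HepG2 is measured 24 h after dosing, using transiently transfected multiplexed cis-regulated reporter units. Signal comes from capillary electrophoresis of labelled RT-PCR products, with DMSO as negative control.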
# [6] = ATG_MRE_CIS: Attagene CIS-FACTORIAL HepG2 Assay for human Metal Responsive Element (MRE) (AID 2282954); details: HepG2 MRE cis-reporter transcription, Attagene multiplex; actives raise or lower the signal
# Outline: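 Multiplexed cis-reporter assay in human HepG2 liver cells, 24 h incubation with test chemical. Reporter transcripts measured by RT-PCR and capillary electrophoresis; values from bidirectional curve fitting versus DMSO.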
# [7] = ATG_PBREM_CIS: Attagene CIS-FACTORIAL HepG2 Assay for human Phenobarbital-responsive Enhancer Module (PBREM) (AID 2282955); details: HepG2 PBREM cis-reporter, Attagene multiplexed transcription; actives raise or lower the signal
# Outline: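 Fluorescence of labelled reporter cDNA fragments, resolved by capillary electrophoresis, gives mRNA induction in transfected HepG2 cells treated for 24 h; DMSO serves as negative control and baseline.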
# [8] = molecular target: Paired box protein Pax-6 (Homo sapiens) (UniProt P26367); assay: ATG_Pax6_CIS: Attagene CIS-FACTORIAL HepG2 Assay for human Paired Box 6 (PAX6) (AID 2282956); details: HepG2 CIS-FACTORIAL PAX6 reporter transcription, RNA readout; actives raise or lower the signal
# Outline: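 Readout: reporter transcript fluorescence after RT-PCR and capillary electrophoresis. Cells: HepG2, transiently transfected with cis-regulated MRTUs. Exposure 24 h. Gain or loss of signal fitted bidirectionally relative to DMSO.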
# [9] = ATG_RORE_CIS: Attagene CIS-FACTORIAL HepG2 Assay for human RAR-related Orphan Receptor Element (RORE) (AID 2282959); details: HepG2 Attagene cis-factorial RORE reporter, mRNA; actives raise or lower the signal
# Outline: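 Cells were HepG2 carrying transfected cis-regulated reporter constructs, dosed for 24 hours. Total RNA was reverse-transcribed and reporter cDNA amplified, fluorescently labeled and sized by capillary electrophoresis. Activity was fitted bidirectionally relative to DMSO.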
# [10] = ATG_Sox_CIS: Attagene CIS-FACTORIAL HepG2 Assay for human SRY-box transcription factor (SOX) (AID 2282960); details: HepG2 Attagene cis-factorial SOX reporter, mRNA; actives raise or lower the signal
# Outline: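 Transient MRTU transfection of HepG2; 24 h compound incubation; TriZol RNA, oligo(dT) RT, PCR, 6-FAM primer extension, HpaI cut, CE. Bidirectional fit, DMSO = baseline.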
# [11] = molecular target: Transcription factor Sp1 (Homo sapiens) (UniProt P08047); assay: ATG_Sp1_CIS: Attagene CIS-FACTORIAL HepG2 Assay for human Specificity Protein 1 (Sp1) (AID 2282961); details: HepG2 Sp1 cis-reporter transcription, actives raise or lower the signal
# Outline: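 Endogenous Sp1 activity was gauged in human liver HepG2 cells bearing transfected reporter units under a cis-regulating promoter. After 24 h dosing, reporter mRNA was quantified by RT-PCR with capillary electrophoresis, and activity fitted bidirectionally versus DMSO.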
# [12] = ATG_SREBP_CIS: Attagene CIS-FACTORIAL HepG2 Assay for human Sterol Regulatory Element Binding (SREBP) (AID 2282962); details: HepG2 Attagene cis-factorial SREBP reporter, mRNA; actives raise or lower the signal
# Outline: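 Readout: fluorescent reporter-transcript peaks resolved by capillary electrophoresis after RT-PCR. Cells were human HepG2 carrying transfected cis-promoter reporter constructs, dosed for 24 h. Gain or loss of signal was fitted against DMSO controls.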
# [13] = molecular target: Signal transducer and activator of transcription 3 (Homo sapiens) (UniProt P40763); assay: ATG_STAT3_CIS: Attagene CIS-FACTORIAL HepG2 Assay for human Signal Transducer and Activator of Transcription 3 (STAT3) (AID 2282963); details: HepG2, Attagene cis-factorial STAT3 reporter transcription; actives raise or lower the signal
# Outline: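 Cis-factorial format: endogenous transcription factors in HepG2 drive transfected reporter units. After 24 h treatment, reporter RNA was reverse-transcribed, amplified, FAM-labelled and HpaI-digested before CE analysis; activity scored in both directions against DMSO.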
# [14] = ATG_TA_CIS: Attagene CIS-FACTORIAL HepG2 Assay for human TA Basal Promoter (AID 2282964); details: HepG2 Attagene CIS-factorial TA basal promoter reporter; actives raise or lower the signal
# Outline: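 Cis-factorial format in HepG2: reporters report endogenous factors, not chimeric Gal4 fusions. After 24 h treatment, reporter transcripts were measured by RT-PCR-capillary electrophoresis fluorescence, analysed bidirectionally versus DMSO.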
# [15] = ATG_TCF_b_cat_CIS: Attagene CIS-FACTORIAL HepG2 Assay for human T-Cell-Factor with beta-catenin (TCF/b-cat) (AID 2282965); details: HepG2 TCF/beta-catenin cis-reporter transcription, actives raise or lower the signal
# Outline: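 Endogenous TCF/LEF activity read as reporter transcript level via RT-PCR and capillary electrophoresis fluorescence in transfected HepG2, 24 h exposure; gain or loss of signal fitted against DMSO controls.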
# [16] = ATG_TAL_CIS: Attagene CIS-FACTORIAL HepG2 Assay for human TAL Basal Promoter (AID 2282966); details: HepG2 Attagene cis-factorial TAL promoter reporter; actives raise or lower the signal;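 note: background control endpoint measuring basal TAL promoter reporter mRNA not a specific factor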
# Outline: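 Basal-promoter background-control endpoint from a multiplexed HepG2 reporter panel. Cells were exposed 24 h, then reporter mRNA was read by RT-PCR/CE fluorescence and fitted in both directions relative to DMSO.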
# [17] = ATG_TGFb_CIS: Attagene CIS-FACTORIAL HepG2 Assay for human Transforming Growth Factor (TGF) (AID 2282967); details: HepG2 Attagene CIS TGFb reporter, mRNA transcription; actives raise or lower the signal
# Outline: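 Multiplexed cis-reporter HepG2 system, 24 h treatment; mRNA induction read by fluorescence after RT-PCR and CE; DMSO negative control, bidirectional curve fitting.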
# [18] = ATG_VDRE_CIS: Attagene CIS-FACTORIAL HepG2 Assay for human Vitamin D Receptor Element (VDRE) (AID 2282968); details: HepG2 VDRE cis-reporter transcription, actives raise or lower the signal
# Outline: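 Measures endogenous factor activity through cis-element-driven reporter transcripts in transiently transfected HepG2. Cells are treated 24 h; reporter mRNA is quantified by RT-PCR and capillary electrophoresis; fitting is bidirectional.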
# [19] = ATG_PXRE_CIS: Attagene CIS-FACTORIAL HepG2 Assay for human Pregnane X Receptor Element (PXRE) (AID 2282957); details: HepG2 Attagene CIS-FACTORIAL PXRE reporter, mRNA; actives raise or lower the signal
# Outline: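 After a 24 h chemical incubation, total RNA from transfected HepG2 cells was reverse-transcribed and reporter cDNA amplified, FAM-labeled, HpaI-digested and sized by capillary electrophoresis. DMSO served as baseline for bidirectional curve fitting.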
# [20] = ATG_PPRE_CIS: Attagene CIS-FACTORIAL HepG2 Assay for human Peroxisome Proliferator-activated Response Element (PPRE) (AID 2282958); details: HepG2 PPRE cis-element reporter, Attagene transcription factor profiling; actives raise or lower the signal
# Outline: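 Cells are first transfected transiently with the multiplexed reporter library, then dosed for 24 h. Total RNA is reverse-transcribed, amplified, fluorescently end-labeled and HpaI-cut before capillary electrophoresis; activity is fitted bidirectionally against DMSO controls.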
# Signal transducer and activator of transcription 3 (Homo sapiens), sequence (P40763 whole entry, looked up): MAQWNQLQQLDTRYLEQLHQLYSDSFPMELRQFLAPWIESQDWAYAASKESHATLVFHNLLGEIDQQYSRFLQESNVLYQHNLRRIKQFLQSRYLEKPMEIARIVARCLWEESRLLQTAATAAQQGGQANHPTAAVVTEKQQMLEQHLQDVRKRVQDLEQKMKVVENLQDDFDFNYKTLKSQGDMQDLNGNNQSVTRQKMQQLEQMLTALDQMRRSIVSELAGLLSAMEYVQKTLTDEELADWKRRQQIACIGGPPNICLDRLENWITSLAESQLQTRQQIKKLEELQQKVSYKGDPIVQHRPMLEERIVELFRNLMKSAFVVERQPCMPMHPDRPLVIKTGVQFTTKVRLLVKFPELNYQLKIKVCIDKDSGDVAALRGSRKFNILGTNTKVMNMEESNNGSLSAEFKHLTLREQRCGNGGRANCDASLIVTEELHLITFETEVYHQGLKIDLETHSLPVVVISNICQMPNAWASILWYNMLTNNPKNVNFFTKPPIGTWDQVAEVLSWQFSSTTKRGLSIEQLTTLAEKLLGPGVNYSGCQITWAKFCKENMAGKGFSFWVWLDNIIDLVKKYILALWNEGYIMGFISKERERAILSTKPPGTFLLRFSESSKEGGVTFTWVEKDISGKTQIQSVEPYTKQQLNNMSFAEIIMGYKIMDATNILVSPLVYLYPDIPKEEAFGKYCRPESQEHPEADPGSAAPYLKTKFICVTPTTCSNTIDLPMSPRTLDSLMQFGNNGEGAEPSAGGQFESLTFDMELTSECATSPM
# Transcription factor Sp1 (Homo sapiens), sequence (P08047 whole entry, looked up): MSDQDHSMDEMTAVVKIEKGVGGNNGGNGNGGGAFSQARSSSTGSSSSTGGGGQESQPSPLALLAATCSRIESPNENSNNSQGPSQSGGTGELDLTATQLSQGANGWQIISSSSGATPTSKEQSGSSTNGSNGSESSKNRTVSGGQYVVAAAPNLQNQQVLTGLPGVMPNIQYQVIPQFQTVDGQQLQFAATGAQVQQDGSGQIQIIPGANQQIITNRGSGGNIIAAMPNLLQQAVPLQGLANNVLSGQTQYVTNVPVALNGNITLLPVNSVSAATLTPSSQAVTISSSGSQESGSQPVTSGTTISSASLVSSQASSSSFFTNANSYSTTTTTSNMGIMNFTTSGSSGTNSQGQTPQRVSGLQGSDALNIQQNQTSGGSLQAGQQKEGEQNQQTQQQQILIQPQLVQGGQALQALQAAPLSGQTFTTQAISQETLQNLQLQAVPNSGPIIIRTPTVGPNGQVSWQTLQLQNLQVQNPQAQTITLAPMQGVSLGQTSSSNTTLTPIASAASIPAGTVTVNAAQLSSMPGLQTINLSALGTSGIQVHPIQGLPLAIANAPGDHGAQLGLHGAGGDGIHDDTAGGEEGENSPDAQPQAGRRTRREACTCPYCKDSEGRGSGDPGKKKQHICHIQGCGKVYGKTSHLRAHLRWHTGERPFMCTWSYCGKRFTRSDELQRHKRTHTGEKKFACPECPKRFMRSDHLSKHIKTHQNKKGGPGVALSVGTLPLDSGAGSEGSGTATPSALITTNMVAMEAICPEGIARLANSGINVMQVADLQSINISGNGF
# Hepatocyte nuclear factor 6 (Homo sapiens), sequence (Q9UBC0 whole entry, looked up, the tested form may be a part): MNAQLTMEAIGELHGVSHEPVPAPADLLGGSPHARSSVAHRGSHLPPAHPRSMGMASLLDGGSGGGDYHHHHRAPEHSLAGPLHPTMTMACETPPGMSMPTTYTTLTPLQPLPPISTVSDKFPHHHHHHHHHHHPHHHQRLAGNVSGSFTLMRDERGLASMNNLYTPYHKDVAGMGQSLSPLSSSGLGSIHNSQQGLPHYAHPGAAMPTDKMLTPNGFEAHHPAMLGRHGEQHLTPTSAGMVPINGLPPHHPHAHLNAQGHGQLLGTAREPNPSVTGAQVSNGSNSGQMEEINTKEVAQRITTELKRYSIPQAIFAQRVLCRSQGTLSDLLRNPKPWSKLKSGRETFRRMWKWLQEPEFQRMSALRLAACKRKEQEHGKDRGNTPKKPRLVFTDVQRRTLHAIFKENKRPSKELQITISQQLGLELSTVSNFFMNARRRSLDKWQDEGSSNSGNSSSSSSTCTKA
# Heat shock factor protein 1 (Homo sapiens), sequence (Q00613 whole entry, looked up): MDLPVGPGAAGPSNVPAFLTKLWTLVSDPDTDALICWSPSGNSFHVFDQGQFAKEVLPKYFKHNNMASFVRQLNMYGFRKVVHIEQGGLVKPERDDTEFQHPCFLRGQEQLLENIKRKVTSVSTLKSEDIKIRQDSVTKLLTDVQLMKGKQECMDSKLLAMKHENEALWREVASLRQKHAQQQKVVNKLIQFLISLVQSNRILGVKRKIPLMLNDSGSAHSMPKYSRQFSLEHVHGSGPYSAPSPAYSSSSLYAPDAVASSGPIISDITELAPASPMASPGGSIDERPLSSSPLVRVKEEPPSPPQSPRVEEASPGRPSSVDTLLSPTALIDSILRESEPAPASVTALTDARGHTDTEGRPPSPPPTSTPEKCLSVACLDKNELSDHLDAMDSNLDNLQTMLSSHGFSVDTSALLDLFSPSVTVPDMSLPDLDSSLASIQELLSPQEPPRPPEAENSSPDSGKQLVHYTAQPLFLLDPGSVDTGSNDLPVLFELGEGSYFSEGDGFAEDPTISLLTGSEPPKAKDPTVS
# Paired box protein Pax-6 (Homo sapiens), sequence (P26367 whole entry, looked up): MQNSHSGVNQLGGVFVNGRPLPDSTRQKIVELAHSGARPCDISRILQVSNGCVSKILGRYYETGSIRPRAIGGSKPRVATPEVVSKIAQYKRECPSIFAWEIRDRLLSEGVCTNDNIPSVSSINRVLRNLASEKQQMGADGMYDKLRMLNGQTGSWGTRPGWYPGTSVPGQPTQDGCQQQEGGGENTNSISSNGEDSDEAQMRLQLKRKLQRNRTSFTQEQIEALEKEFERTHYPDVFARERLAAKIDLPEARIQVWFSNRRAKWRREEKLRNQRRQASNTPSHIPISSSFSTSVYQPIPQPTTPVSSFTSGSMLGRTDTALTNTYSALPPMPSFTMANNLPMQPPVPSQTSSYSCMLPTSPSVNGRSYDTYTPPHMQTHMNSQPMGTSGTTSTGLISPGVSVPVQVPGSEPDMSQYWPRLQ
# Hypoxia-inducible factor 1-alpha (Homo sapiens), sequence (Q16665 whole entry, looked up): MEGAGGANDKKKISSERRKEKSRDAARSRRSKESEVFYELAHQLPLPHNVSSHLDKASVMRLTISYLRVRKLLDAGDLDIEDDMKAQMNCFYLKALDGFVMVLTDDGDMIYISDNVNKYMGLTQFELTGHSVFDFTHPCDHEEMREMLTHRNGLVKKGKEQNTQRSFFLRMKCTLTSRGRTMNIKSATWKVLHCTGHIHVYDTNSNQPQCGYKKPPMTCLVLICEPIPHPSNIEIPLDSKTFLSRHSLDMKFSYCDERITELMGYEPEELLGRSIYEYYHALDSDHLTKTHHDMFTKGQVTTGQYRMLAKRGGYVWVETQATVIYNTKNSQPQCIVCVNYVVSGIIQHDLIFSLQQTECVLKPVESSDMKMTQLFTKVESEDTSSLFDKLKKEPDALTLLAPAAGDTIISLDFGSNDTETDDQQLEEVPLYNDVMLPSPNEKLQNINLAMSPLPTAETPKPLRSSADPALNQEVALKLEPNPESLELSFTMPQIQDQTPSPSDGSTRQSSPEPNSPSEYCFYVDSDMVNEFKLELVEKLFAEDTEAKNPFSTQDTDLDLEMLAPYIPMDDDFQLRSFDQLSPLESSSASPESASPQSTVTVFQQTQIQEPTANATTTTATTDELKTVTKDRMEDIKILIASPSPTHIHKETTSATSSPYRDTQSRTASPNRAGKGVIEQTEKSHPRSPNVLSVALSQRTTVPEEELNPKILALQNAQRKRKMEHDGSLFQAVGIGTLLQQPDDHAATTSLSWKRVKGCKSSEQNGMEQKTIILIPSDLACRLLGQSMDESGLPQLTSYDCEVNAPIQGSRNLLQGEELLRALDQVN
smiles,measurement,setting,value
CCCCCCCCBr,outcome,[1],inactive
same,outcome,[2],inactive
same,outcome,[3],inactive
same,outcome,[4],inactive
same,outcome,[5],inactive
same,outcome,[6],inactive
same,outcome,[7],inactive
same,outcome,[8],inactive
same,outcome,[9],inactive
same,outcome,[10],inactive
same,outcome,[11],inactive
same,outcome,[12],inactive
same,outcome,[13],inactive
same,outcome,[14],inactive
same,outcome,[15],inactive
same,outcome,[16],inactive
same,outcome,[17],inactive
same,outcome,[18],inactive
Brc1ccc(Oc2c(Br)cc(Br)cc2Br)c(Br)c1,outcome,[1],inactive
same,outcome,[2],inactive
same,outcome,[3],inactive
same,outcome,[4],inactive
same,outcome,[5],inactive
same,outcome,[6],inactive
same,outcome,[7],inactive
same,outcome,[19],inactive
same,outcome,[20],inactive
same,outcome,[9],inactive
same,outcome,[10],inactive
same,outcome,[11],inactive
same,outcome,[12],inactive
same,outcome,[13],inactive
same,outcome,[14],inactive
same,outcome,[15],inactive
same,outcome,[16],inactive
same,outcome,[17],inactive
same,outcome,[18],inactive
O=C(N[C@H]1CN2CCC1CC2)c1ccc2c(c1)OCCO2,outcome,[1],inactive
same,outcome,[2],inactive
same,outcome,[3],inactive
same,outcome,[4],inactive
same,outcome,[5],inactive
same,outcome,[6],inactive
same,outcome,[7],inactive
same,outcome,[19],inactive
same,AC50,[20],100 µM (active)
same,outcome,[9],inactive
same,outcome,[10],inactive
same,outcome,[11],inactive
same,outcome,[12],inactive
same,outcome,[13],inactive
same,outcome,[14],inactive
same,outcome,[15],inactive
same,outcome,[16],inactive
same,outcome,[17],inactive
same,outcome,[18],inactive
ClCCN1CCOCC1,outcome,[1],inactive
same,outcome,[2],inactive
same,outcome,[3],inactive
same,outcome,[4],inactive
same,outcome,[5],inactive
same,outcome,[6],inactive
same,outcome,[8],inactive
same,outcome,[19],inactive
same,outcome,[20],inactive
same,outcome,[9],inactive
same,outcome,[10],inactive
same,outcome,[11],inactive
same,outcome,[12],inactive
same,outcome,[13],inactive
same,outcome,[14],inactive
same,outcome,[16],inactive
same,outcome,[18],inactive
N#CCCC(Br)(C#N)CBr (stereo not given),outcome,[1],inactive
same,outcome,[2],inactive
same,outcome,[3],inactive
same,AC50,[4],33.4 µM (active)
same,AC50,[5],62.9 µM (active)
same,AC50,[6],49.5 µM (active)
same,outcome,[7],inactive
same,AC50,[19],33.4 µM (active)
same,outcome,[20],inactive
same,outcome,[9],inactive
same,AC50,[10],49.4 µM (active)
same,AC50,[11],49.2 µM (active)
same,outcome,[12],inactive
same,outcome,[13],inactive
same,outcome,[14],inactive
same,AC50,[15],51 µM (active)
same,outcome,[16],inactive
same,outcome,[17],inactive
same,AC50,[18],43.9 µM (active)
CN(CCCC(O)c1cccnc1)N=O (stereo not given),outcome,[1],inactive
same,outcome,[2],inactive
same,outcome,[3],inactive
same,outcome,[4],inactive
same,outcome,[5],inactive
same,outcome,[6],inactive
same,outcome,[8],inactive
same,outcome,[19],inactive
same,outcome,[20],inactive
same,outcome,[9],inactive
same,outcome,[10],inactive
same,outcome,[11],inactive
same,outcome,[12],inactive
same,outcome,[13],inactive
same,outcome,[14],inactive
same,outcome,[15],inactive
same,outcome,[16],inactive
same,outcome,[17],inactive
same,outcome,[18],inactive
CN(C)c1ccc(N=O)cc1,outcome,[1],inactive
same,outcome,[2],inactive
same,outcome,[3],inactive
same,outcome,[4],inactive
same,AC50,[5],25.4 µM (active)
same,outcome,[6],inactive
same,outcome,[7],inactive
same,outcome,[19],inactive
same,outcome,[20],inactive
same,outcome,[9],inactive
same,outcome,[10],inactive
same,outcome,[11],inactive
same,outcome,[12],inactive
same,outcome,[13],inactive
same,outcome,[14],inactive
same,outcome,[15],inactive
same,outcome,[16],inactive
same,outcome,[17],inactive
same,outcome,[18],inactive
